Drawing on PubChem BioAssay (NCI), this text covers growth for 40 compounds.

This is part of a sample that, as a whole, favours compounds with a hit. Of some 83,000 tested, about 20% had one in any assay.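 Cell lines were cultured in 96-well plates, exposed to a single compound concentration, and assessed for percent growth 48 hours later.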 Unmarked numbers belong to inactive results. Active and inactive are the calls of the source.

For the assay, the system named is SR leukemia. Nature of the assay: NCI-60 one-dose screen, 48 h (100 = growth as untreated, 0 = no growth, -100 = all killed). The note with it: 10 µM unless noted. The method, then:
Growth inhibition of the SR human tumor cell line is measured as a screen for anti-cancer activity. Cells are grown in 96 well plates and exposed to the test compound for 48 hours. Compounds are tested at a single concentration, which is 10^-5 M for most compounds. The reported endpoint is percent growth (GI% or GIPRCNT), where numbers from 0 - 100% represent growth inhibition, and numbers from -100% - 0 represent cell death. For example, a value of 40 represents 60% growth inhibition. A value of 0 means no net growth occurred over the course of the experiment. A value of -40 indicates 40% of cells at the beginning of the experiment died by the end of the experiment. A value of -100 means all cells are dead at the end of the experiment.
NCI-60 Human Tumor Cell Lines Screen was performed using the standard one-dose NCI protocol, which is described in more detail at https://dtp.cancer.gov/discovery_development/nci-60/default.htm.
Compounds with GIPRCNT values below 10 were considered active. Activity score was based on GIPRCNT using the following formula: […]
Score is 0 for GIPRCNT values of 100 or above, 50 for GIPRCNT values of 0, and 100 for GIPRCNT values of -100.
On to `CCN1C(=O)N(CC)C2C1NN=c1s/c(=C\c3cccc(F)c3)c(=O)n12` (stereo not given), for which the growth is 4.36% (active).

Turning to `COc1cc(OC)c(C(=O)/C=C/c2ccc(C#N)cc2)c(OC)c1`, the growth is 6.75% (active).

Take `Cc1ccc(C(=O)c2sc3nc4c(cc3c2N)CCCC4)c(C)c1`: the growth is 9.04% (active).

For the compound `CCCOC(=O)C1(O)CCCC1`, the growth is 94.4%.

Consider `C=CC(=O)N[C@H](/C=C/C(=O)OCC)Cc1ccc(-c2cc(Cl)cc(Cl)c2)cc1`, for which the growth is 68.7%.

Regarding `Cc1oc2nc[nH]c(=O)c2c1C(=O)/C=C/c1ccc(Cl)cc1`, the growth was -30.6% (active).

Take `COc1ccccc1OCC(=O)Nc1sc2c(c1C(N)=O)CCC2`: the growth is 65.2%.

Take `Nc1c(C(=O)c2ccc(F)cc2)sc2nc3c(cc12)CCCC3`: the growth is 46.3%.

As for `CCCCCCCCCCCCCCCCCCOc1cccc(CCOP(=O)(O)OCC[N+](C)(C)C)c1`, the growth is 58.6%.

As to `CCCCn1c(=O)c(C2CNC(=O)c3ccccc3N2)cc2ccccc21` (stereo not given), the growth was 102%.

In the case of `CC/C=C\C/C=C\C[C@H](O)C/C=C1/C(=O)C=C[C@H]1C/C=C\CCC(=O)OC`, the growth was 7.38% [8.25 µM] (active).

As for `CCOC(=O)/C=C\C(=O)NC(N)=O`, the growth is 97.3%.

Regarding `CCC1=C[C@@H]2CN(C1)Cc1c([nH]c3ccccc13)[C@@](C(=O)OC)(c1cc3c(cc1OC)N(C=O)[C@H]1[C@@](O)(C(=O)OC)[C@H](OC(C)=O)[C@]4(CC)[C@@H]5C[C@@H]5CN5CC[C@]31[C@@H]54)C2`, the growth is 9.37% (active).

For `COc1ccc(NC(=O)CSc2nc3ccccc3c(=O)n2Cc2cc(OC)c(OC)c(OC)c2)cc1`, the growth was 82.3%.

In the case of `O=C(O)Cc1ccc2c(c1)Cc1cccnc1O2`, the growth is 96.8%.

Take `C=C1C(=O)O[C@H]2[C@H]1CC/C(COC(=O)NCc1ccc(OC)cc1)=C\CC[C@@]1(C)O[C@@H]21`: the growth is -1.29% (active).

In the case of `COc1cccc(-c2nc3sccn3c2-c2ccnc(NCCNS(=O)(=O)c3ccccc3)n2)c1`, the growth was 70.3%.

As to `COc1cccc(-c2nc3sccn3c2-c2ccnc(NCCCNS(=O)(=O)c3ccccc3)n2)c1`, the growth is 50.7%.

For the compound `O=C1CCCCN1CCCCC#Cc1ccccc1C#Cc1ccccn1`, the growth is 98.6%.

Take `Nc1nc(N)c2nc(CNc3ccc(C(=O)CC(CCC(=O)O)C(=O)O)cc3)cnc2n1` (stereo not given): the growth was 28.6%.

Consider `C=C1C(=O)O[C@H]2[C@H](O)[C@@H](C)CCC/C(C)=C/CC[C@@]3(C)O[C@@H]3C[C@@H]12`, for which the growth is 94.3%.

Turning to `CC1=CNNc2c3ncnc-3ncn21`, the growth was 97.4%.

On to `COc1cccc(/C=C2\SC(N3CCN(c4ccccn4)CC3)=NC2=O)c1`, for which the growth is 89.7%.

As to `C#CCC1(c2ccc(F)c(F)c2)NS(=O)(=O)c2ccccc21` (stereo not given), the growth is 76%.

In the case of `Nc1c(C(=O)Nc2cccc(C(F)(F)F)c2)sc2nc3c(cc12)C(O)CCC3` (stereo not given), the growth was 24%.

Turning to `CCC(C)NCC(=O)O` (stereo not given), the growth is 93.5%.

Consider `CC(=O)C1CCC(C)=CC1=O` (stereo not given), for which the growth was 101%.

With `O=C(CNC1CCCCC1)Nc1ccc(-c2nc3ccccc3s2)cc1`, the growth was 9.67% (active).

For the compound `COc1cccc(C2CC(=O)Nc3c2c(C)nn3-c2nc3ccccc3[nH]2)c1OC` (stereo not given), the growth is 33.2%.

Regarding `CC/C=C\C/C=C\C[C@H]1C/C=C2/C(=O)C=C[C@H]2C/C=C\CCC(=O)O1`, the growth was 4.9% (active).

Turning to `COC1=CC(c2ccc[nH]2)=N/C1=C\c1[nH]c(C)c(C(=O)CCCCC(=O)Oc2ccc3c(c2)CCC2C3CC[C@]3(C)[C@@H](O)CC[C@@H]23)c1C` (stereo not given in full), the growth was 23.2%.

For the compound `NS(=O)(=O)c1ccc(CN2C(=O)c3cccc4cccc(c34)C2=O)cc1`, the growth was 104%.

With `COc1c(NC[C@H]2OC(O)[C@H](O)[C@@H](O)[C@@H]2O)c(=O)c1=O` (stereo not given in full), the growth was 119%.

As to `COc1cc(-c2nc(-c3nc4ccccc4[nH]3)cc3c2[nH]c2ccccc23)cc(OC)c1OC`, the growth is 45.2%.

`COc1cc(/C=C2\CCCC3=C2N=C2SC(C)=NN2C3c2cc(OC)c(OC)c(OC)c2)cc(OC)c1OC` (stereo not given): the growth was 4.78% (active).

For the compound `CN(C)c1ccc(/C=C\N=Nc2ccc(Br)cc2)cc1`, the growth is 21%.

Turning to `CNC(=O)c1cc(Oc2ccc3c(c2)sc2nc(-c4ccc(Cl)cc4)cn23)ccn1`, the growth was 82.9%.

`CCN1C(=O)N(CC)C2Nn3c(s/c(=C4\C(=O)N(C5CCCC5)c5ccccc54)c3=O)=NC21` (stereo not given): the growth was 34.8%.

Regarding `NC(=O)c1c(NC(=O)c2ccc3c(c2)OCO3)sc2c1CCC(=O)C2`, the growth was -19.6% (active).

For the compound `COc1ccc(/C=C/c2nc(N3CCOCC3)c3cc(F)c(F)cc3n2)cc1OC`, the growth was 16.2%.
